Data published in the supplement of paper PMC8728848.
About 410 targets per protein were measured; listed, in parts, are those with the strongest signals and a random draw of the rest.

What was measured:
Experiment in all cases: glycan array binding signal (z-score within array); higher = stronger binding
Settings in all cases: glycan notation: IUPAC condensed, linker removed
[1] = biological target: Fuc(a1-2)Gal(b1-3)GlcNAc(b1-2)Man(a1-3)[Fuc(a1-2)Gal(b1-3)GlcNAc(b1-2)Man(a1-6)]Man(b1-4)GlcNAc(b1-4)GlcNAc
Method in brief: (§1)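 Glycan array binding is given as a within-array Z-score, which can be read as non-binding when negative. The arrays, 3228 of them, came from the Consortium for Functional Glycomics database and were retained only where the protein sequence was available. Z-scores were averaged across arrays of the same protein sequence at different concentrations or buffers and across linkers.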

[2] = biological target: Fuc(a1-2)Gal(b1-3)GlcNAc(b1-3)[Fuc(a1-2)Gal(b1-3)GlcNAc(b1-6)]GalNAc
Method in brief: as §1

[3] = biological target: Fuc(a1-2)[Gal(a1-3)]Gal(b1-3)GalNAc
Method in brief: as §1

[4] = biological target: Fuc(a1-2)[Gal(a1-3)]Gal(b1-4)[Fuc(a1-3)]GlcNAc(b1-3)GalNAc
Method in brief: as §1

[5] = biological target: Fuc(a1-2)[GalNAc(a1-3)]Gal(b1-4)GlcNAc(b1-2)Man(a1-3)[Fuc(a1-2)[GalNAc(a1-3)]Gal(b1-4)GlcNAc(b1-2)Man(a1-6)]Man(b1-4)GlcNAc(b1-4)[Fuc(a1-6)]GlcNAc
Method in brief: as §1

[6] = biological target: Fuc(a1-2)[GalNAc(a1-4)]Gal(b1-4)GlcNAc
Method in brief: as §1

[7] = biological target: Gal(a1-3)Gal(b1-3)GlcNAc(b1-6)GalNAc
Method in brief: as §1

Gal(a1-3)Gal(b1-4)Glc = biological target: Gal(a1-3)Gal(b1-4)Glc
Method in brief: as §1

[8] = biological target: Gal(a1-4)Gal(b1-3)GlcNAc(b1-2)Man(a1-3)[Gal(a1-4)Gal(b1-3)GlcNAc(b1-2)Man(a1-6)]Man(b1-4)GlcNAc(b1-4)GlcNAc
Method in brief: as §1

[9] = biological target: Gal(a1-4)Gal(b1-4)GlcNAc(b1-2)Man(a1-3)[Gal(a1-4)Gal(b1-4)GlcNAc(b1-2)Man(a1-6)]Man(b1-4)GlcNAc(b1-4)GlcNAc
Method in brief: as §1

[10] = biological target: Gal(b1-3)GalNAc(b1-4)Gal(b1-4)Glc
Method in brief: as §1

[11] = biological target: Gal(b1-3)GlcNAc(b1-3)Gal(b1-4)GlcNAc(b1-2)Man(a1-3)[Gal(b1-3)GlcNAc(b1-3)Gal(b1-4)GlcNAc(b1-2)Man(a1-6)]Man(b1-4)GlcNAc(b1-4)GlcNAc
Method in brief: as §1

[12] = biological target: Gal(b1-3)[Fuc(a1-4)]GlcNAc(b1-2)Man(a1-3)[Gal(b1-3)[Fuc(a1-4)]GlcNAc(b1-2)Man(a1-6)]Man(b1-4)GlcNAc(b1-4)[Fuc(a1-6)]GlcNAc
Method in brief: as §1

[13] = biological target: Gal(b1-3)[Fuc(a1-4)]GlcNAc(b1-6)GalNAc
Method in brief: as §1

[14] = biological target: Gal(b1-4)GlcNAc(b1-2)Man(a1-3)[GlcNAc(b1-4)][Gal(b1-4)GlcNAc(b1-2)Man(a1-6)]Man(b1-4)GlcNAc(b1-4)GlcNAc
Method in brief: as §1

[15] = biological target: Gal(b1-4)GlcNAc(b1-3)Gal(b1-4)GlcNAc(b1-2)Man(a1-3)[Gal(b1-4)GlcNAc(b1-3)Gal(b1-4)GlcNAc(b1-2)Man(a1-6)]Man(b1-4)GlcNAc(b1-4)GlcNAc
Method in brief: as §1

[16] = biological target: Gal(b1-4)GlcNAc(b1-3)Gal(b1-4)GlcNAc(b1-2)[Gal(b1-4)GlcNAc(b1-3)Gal(b1-4)GlcNAc(b1-6)]Man(a1-6)[Gal(b1-4)GlcNAc(b1-3)Gal(b1-4)GlcNAc(b1-2)Man(a1-3)]Man(b1-4)GlcNAc(b1-4)GlcNAc
Method in brief: as §1

[17] = biological target: Gal(b1-4)GlcNAc(b1-3)Gal(b1-4)GlcNAc(b1-2)[Gal(b1-4)GlcNAc(b1-3)Gal(b1-4)GlcNAc(b1-6)]Man(a1-6)[Gal(b1-4)GlcNAc(b1-3)Gal(b1-4)GlcNAc(b1-2)Man(a1-3)]Man(b1-4)GlcNAc(b1-4)[Fuc(a1-6)]GlcNAc
Method in brief: as §1

[18] = biological target: Gal(b1-4)GlcNAc(b1-3)Gal(b1-4)GlcNAc(b1-3)Gal(b1-4)GlcNAc(b1-3)Gal(b1-4)GlcNAc(b1-2)Man(a1-3)[Gal(b1-4)GlcNAc(b1-3)Gal(b1-4)GlcNAc(b1-3)Gal(b1-4)GlcNAc(b1-3)Gal(b1-4)GlcNAc(b1-2)Man(a1-6)]Man(b1-4)GlcNAc(b1-4)[Fuc(a1-6)]GlcNAc
Method in brief: as §1

[19] = biological target: Gal(b1-4)GlcNAc(b1-3)Gal(b1-4)GlcNAc(b1-3)Gal(b1-4)GlcNAc(b1-3)Gal(b1-4)GlcNAc(b1-2)[Gal(b1-4)GlcNAc(b1-3)Gal(b1-4)GlcNAc(b1-3)Gal(b1-4)GlcNAc(b1-3)Gal(b1-4)GlcNAc(b1-6)]Man(a1-6)[Gal(b1-4)GlcNAc(b1-3)Gal(b1-4)GlcNAc(b1-3)Gal(b1-4)GlcNAc(b1-3)Gal(b1-4)GlcNAc(b1-2)Man(a1-3)]Man(b1-4)GlcNAc(b1-4)[Fuc(a1-6)]GlcNAc
Method in brief: as §1

[20] = biological target: Gal(b1-4)GlcNAc(b1-3)Gal(b1-4)GlcNAc(b1-3)Gal(b1-4)GlcNAc(b1-3)Gal(b1-4)GlcNAc(b1-3)Gal(b1-4)GlcNAc(b1-2)[Gal(b1-4)GlcNAc(b1-3)Gal(b1-4)GlcNAc(b1-3)Gal(b1-4)GlcNAc(b1-3)Gal(b1-4)GlcNAc(b1-3)Gal(b1-4)GlcNAc(b1-6)]Man(a1-6)[Gal(b1-4)GlcNAc(b1-3)Gal(b1-4)GlcNAc(b1-3)Gal(b1-4)GlcNAc(b1-3)Gal(b1-4)GlcNAc(b1-3)Gal(b1-4)GlcNAc(b1-2)Man(a1-3)]Man(b1-4)GlcNAc(b1-4)[Fuc(a1-6)]GlcNAc
Method in brief: as §1

[21] = biological target: Gal(b1-4)GlcNAc(b1-3)Gal(b1-4)GlcNAc(b1-3)[Gal(b1-4)GlcNAc(b1-3)Gal(b1-4)GlcNAc(b1-6)]GalNAc
Method in brief: as §1

[22] = biological target: Gal(b1-4)GlcNAc(b1-3)Gal(b1-4)GlcNAc(b1-6)[Gal(b1-3)]GalNAc
Method in brief: as §1

B1: GS14009A-pdi-495-27-495 (Parabacteroides distasonis) (protein)
chain: FEEVNTDPDSPTDVPTTNLLAYSLYYTSYRLYDRWFAMDEPMTFCGYASKMTYIDESRYNFRTGVQDTNWEYLYRILNNLKDIEKRATFNETPNMLNVSKVMQVHLMQVATDRWRDVPYTDAAKMTDGILQPKYDKQEDIYPGLLATLKEAADGFADGGSDDLGEGDLLFGGDIEKWQRYCNSMRLRLAMRISEVSPALAKETVEEVMGNPTKYPIMESNDDNAFFWWIGTDPNYYEPMADGYRTRKTEYCAADVIVDHMNTREDPRRSSYFQPTKESVEAGEPKYVGYTIGAKANAVASKYSIWGARFFTDLAGFSPYMRVAEPWFCVAEASMLGWNTGISAEDAYNKAVTYSMEENSVSAEDIADYLANAGKFTNDKKQIYYEEWVAMFKQGMEGWSLYRRTGVPDNLYPAPGRPANYSNHNVPPFRSPYPDKERNLNNANCAPFDAEVVDNLWGKQMWWDTRTGVH
glycan array binding signal (z-score) [1]: 2.57 | glycan array binding signal (z-score) [2]: -0.336 | glycan array binding signal (z-score) [3]: 0.023 | glycan array binding signal (z-score) [4]: -0.109 | glycan array binding signal (z-score) [5]: 2.8 | glycan array binding signal (z-score) [6]: -0.532 | glycan array binding signal (z-score) [7]: -0.003 | glycan array binding signal (z-score) (Gal(a1-3)Gal(b1-4)Glc): -0.017 | glycan array binding signal (z-score) [8]: 2.33 | glycan array binding signal (z-score) [9]: 2.23 | glycan array binding signal (z-score) [10]: 0.001 | glycan array binding signal (z-score) [11]: 4.58 | glycan array binding signal (z-score) [12]: 1.2 | glycan array binding signal (z-score) [13]: 0.634 | glycan array binding signal (z-score) [14]: 15.2 | glycan array binding signal (z-score) [15]: 0.299 | glycan array binding signal (z-score) [16]: 10.6 | glycan array binding signal (z-score) [17]: 0.552 | glycan array binding signal (z-score) [18]: 0.445 | glycan array binding signal (z-score) [19]: 7.28 | glycan array binding signal (z-score) [20]: 3.33 | glycan array binding signal (z-score) [21]: 0.573 | glycan array binding signal (z-score) [22]: -0.044
